Tests used:
Format in all cases: functional
[1] = target: Solute carrier family 2, facilitated glucose transporter member 1 (Homo sapiens) (UniProt P11166); assay: ST_JUDE_LEISH: Cytotoxicity at 2uM final concentration against transgenic Leishmania Mexicana promastigotes LmGLUT1 that are glucose transport deficient and complemented with the human glucose transporter GLUT1. Activity is measured by DNA content using SYBR green in vitro
[2] = target: Hexose transporter 1 (Plasmodium falciparum) (UniProt O97467); assay: ST_JUDE_LEISH: Cytotoxicity at 2uM final concentration against transgenic Leishmania Mexicana promastigotes LmPfHT that are glucose transport deficient and complemented with the Plasmodium falciparum hexose transporter. Activity is measured by DNA content using SYBR green in vitro
[3] = target: Glucose transporter (Leishmania mexicana) (UniProt O61059); assay: ST_JUDE_LEISH: Cytotoxicity at 2uM final concentration against transgenic Leishmania Mexicana promastigotes LmGT2 that are glucose transport deficient and complemented with the L. Mexicana glucose transporter 2. Activity is measured by DNA content using SYBR green in vitro

Sequence of Solute carrier family 2, facilitated glucose transporter member 1 (Homo sapiens) (P11166 whole entry): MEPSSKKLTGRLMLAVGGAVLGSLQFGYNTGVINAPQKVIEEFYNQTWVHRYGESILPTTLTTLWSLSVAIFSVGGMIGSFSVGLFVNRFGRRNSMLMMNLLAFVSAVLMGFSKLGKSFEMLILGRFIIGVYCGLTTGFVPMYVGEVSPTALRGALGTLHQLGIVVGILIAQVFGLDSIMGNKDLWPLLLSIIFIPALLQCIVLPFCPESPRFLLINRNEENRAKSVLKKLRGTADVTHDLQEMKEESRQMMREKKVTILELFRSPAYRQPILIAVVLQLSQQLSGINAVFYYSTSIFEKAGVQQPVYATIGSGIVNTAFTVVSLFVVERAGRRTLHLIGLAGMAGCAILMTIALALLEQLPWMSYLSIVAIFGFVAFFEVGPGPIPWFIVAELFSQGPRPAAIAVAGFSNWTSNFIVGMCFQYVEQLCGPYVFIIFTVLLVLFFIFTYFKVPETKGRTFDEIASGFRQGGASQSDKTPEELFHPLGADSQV

| Compound | inhibition [1] | inhibition [2] | inhibition [3] |
| --- | --- | --- | --- |
| Nc1ncnc2occ(-c3ccc(NC(=O)Nc4cc(C(F)(F)F)ccc4F)cc3)c12 | 0.61% | 2.93% | -2.03% |
| Cc1ccc(C(=O)Nc2cccc(-c3ccc(N4CCN(C)CC4)nn3)c2)cc1[N+](=O)[O-] | 1.32% | -0.23% | -1.16% |
| Cc1nc(C)c(-c2ccc(Oc3ccc(Cl)cc3)cc2)c(O)c1I | 2.9% | 0.57% | 0.03% |
| CS(=O)(=O)c1ccc(-n2nc(C(F)(F)F)cc2-c2ccc(C=NOCC(=O)O)o2)cc1 | 1.5% | 2.45% | -0.38% |
| CCCCN(CCCC)CCCCCCNc1c2ccccc2nc2ccccc12 | 28% | 22.7% | 18.2% |
| CC(=O)Nc1ccc(C(=O)Nc2ccc(-c3csc(-c4nc5ccccc5[nH]4)c3)cc2)cn1 | 1.44% | 1.57% | 0.75% |
| O=C(NCCCN(Cc1ccc(F)cc1)c1ccccn1)C(c1cc2ccccc2o1)N1CCN(C(c2ccccc2)c2ccccc2)CC1 (centres undefined) | 3.35% | 3.69% | 1.89% |
| O=C(Nc1cc(F)cc(-c2cccnc2)c1)c1ccc2c(=O)n(Cc3ccccc3)cnc2c1 | 0.81% | 1.52% | -1.46% |
| CCCCc1cc(N2CCC(NC(C)=O)C2)nc(Nc2ccc(C)cc2)n1 (centres undefined) | 10.9% | 2.45% | 5.78% |
| CCCC(C)c1cnc2nc(N)nc(N)c2c1C (centres undefined) | 3.61% | 4.91% | 4.24% |
| FC(F)(F)c1cccc(Nc2nc(-c3ccccc3)nc3ncccc23)c1 | 3.41% | 2.83% | 3.04% |
| CN(C)c1ccc(N2C(N)=NC(N)=NC23CCCC3)cc1 | -0.69% | -0.9% | -3.85% |
| Cc1cc(Nc2ccc(Cl)c(Cl)c2)n2nc(C)nc2n1 | -1.71% | -1.26% | 0.04% |

Source: ChEMBL document CHEMBL3433997, “St. Jude Leishmania screening dataset” (2016)
